# Bioassay records deposited in PubChem BioAssay by National Center for Advancing Translational Sciences (NCATS).
# FLuc modulator – counter-screen for miR-21 project: firefly luciferase inhibitors or activators; AID 588342; hit rate 6.9% among 360,000; P08659; Potency, µM (highest dose often 57.5 µM), without a hit: at the highest dose activity change, negative = inhibition, usual class: inhibitors; purified FLuc, Km substrates, luminescence inhibition;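 note: plate controls were vehicle for no effect and reference inhibitor for full effect; nearly all actives have a fitted effect of over 55% in size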
# Target sequence (P08659 whole entry, looked up): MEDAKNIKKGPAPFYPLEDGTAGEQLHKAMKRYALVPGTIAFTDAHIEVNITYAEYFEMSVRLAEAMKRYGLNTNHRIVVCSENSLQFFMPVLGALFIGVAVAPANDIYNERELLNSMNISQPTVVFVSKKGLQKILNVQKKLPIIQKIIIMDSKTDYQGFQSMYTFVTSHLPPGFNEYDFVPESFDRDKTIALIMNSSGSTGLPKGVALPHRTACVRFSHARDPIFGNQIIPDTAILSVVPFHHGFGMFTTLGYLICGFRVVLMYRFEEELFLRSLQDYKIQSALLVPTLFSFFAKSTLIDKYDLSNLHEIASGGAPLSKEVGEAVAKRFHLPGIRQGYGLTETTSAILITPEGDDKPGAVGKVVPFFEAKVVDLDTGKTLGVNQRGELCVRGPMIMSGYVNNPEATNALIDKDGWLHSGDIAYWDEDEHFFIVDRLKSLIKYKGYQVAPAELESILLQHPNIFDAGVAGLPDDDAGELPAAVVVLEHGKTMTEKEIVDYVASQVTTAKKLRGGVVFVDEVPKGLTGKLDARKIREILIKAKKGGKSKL
#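 Purified P. pyralis luciferase (10nM final) with 10uM D-luciferin and 10uM ATP (Km levels) in 50mM Tris acetate pH 7.5, 10mM Mg acetate, 0.01% Tween-20, 0.05% BSA; qHTS 6-point titration, ~60 µM downward; luminescence read.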
# Rab9 prom act – Rab9 promoter activation. Potency, µM (titrated, usually from 9.22 µM), for inactives: at the top dose activation, negative = inhibition, hits mostly activators. Huh7 Rab9 promoter-luciferase reporter, luminescence, 24 h. hit rate 2.8% among 320,000; note: % of control where 0% means no effect; nearly all actives have a fitted effect of over 60% in size
#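 Quantitative HTS format; Huh7 Rab9-luciferase reporter cells (1500/well) receive compound 2 h post-plating, incubate 24 h at 37 °C, then get luciferase reagent for 10 min before luminescence reading.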
# NPC1 promoter act – NPC1 promoter activation; AID 485313; hit rate 2.4% among 320,000; Potency, µM (doses to about 9.22 µM), for inactives: at the top dose activation, usual class: activators; Huh7 NPC1 promoter luciferase reporter, 24 h; note: % of control where 0% means no effect; nearly all actives have a fitted effect of over 60% in size
#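 Luminescence from an NPC1 promoter-driven luciferase reporter in stably transfected Huh7 cells was measured after 24 h compound treatment at 37 °C, followed by 10 min ambient incubation with luciferase detection reagent.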
# SMN2 splice enh – SMN2 splice variant enhancement; HEK293 SMN2-luciferase splicing reporter, luminescence, 30-36 h; Potency, µM (titrated, usually from 46.1 µM), inactives show top-dose activity change, positive = activation, most hits filed as activators; hit rate 2.8% among 210,000; AID 1458; note: % of control where 0% means no effect; nearly all actives have a fitted effect of over 55% in size
#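 qHTS luciferase splicing reporter: luminescence rises when SMN2 exon 7 is included in transfected HEK293 cells. Compound exposure lasted 30-36 h at 37C, with 4.5 mM final sodium butyrate as control, followed by a ONE-Glo read.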
# ELG1 genotoxic – induces genotoxicity in HEK293T cells with luciferase-tagged ELG1; Potency, µM (highest dose often 46 µM), for the others: top-dose activity change, positive = activation, actives largely listed as activators; HEK293T ELG1-luciferase reporter, luminescence, 16 h; AID 504466; hit rate 1.3% among 330,000; note: % of control where 0% means no effect; nearly all actives have a fitted effect of over 60% in size
#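 Reporter readout depends on ELG1 protein level, which increases with genetic stress. After 16 hr compound exposure at 37 °C, luciferase activity was quantified using ONE-Glo.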
# p53 reactivation – restores transcriptional activity of mutant p53 | H1299 p53-A138V BP100-luciferase reporter, luminescence, 24 h | AID 504706 | Potency, µM (series often up to 92.2 µM), inactives show top-dose activity change, positive = activation, most hits filed as activators | hit rate 0.063% among 320,000; note: % of control where 0% means no effect; nearly all actives have a fitted effect of over 45% in size
#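 p53-null H1299 cells stably carrying temperature-sensitive p53-A138V and a BP100-luciferase reporter were pinned with compounds (4-point, 1:5 series) and held 24 hrs at 37 deg C. Luminescence was read 10 min after detection reagent.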
# The depositor's hits bear a star; ? = inconclusive; . = not tested or not shown; [ ] = dose if it differs, or a comment. Compounds with a hit are over-represented: about 7.3% of the library has one in this group of screens. Calls come from the whole dose curve; as a rule, active = well fitted curve in the direction sought with a large enough effect; inconclusive = small, poorly fitted or top-dose-only effect, or another doubt; inactive = no such curve, though single readings can be large; an effect the other way counts as inactive or inconclusive. Potency is the fitted concentration of half-maximal effect.
SMILES,FLuc modulator,Rab9 prom act,NPC1 promoter act,SMN2 splice enh,ELG1 genotoxic,p53 reactivation
COc1ccc(NC(=O)Nc2ccccc2F)cc1Cl,?,1.4µM*,1.8µM*,10µM*,5.2µM*,4%
O=C(Nc1ccccc1)C1CC(=O)N(Cc2ccccc2)C1 (configuration not stated),-2%,5%,0%,.,5%,8%
CCOc1ccc(-c2ccc3nnc(SCC(=O)NCC4CCCO4)n3n2)cc1 (configuration not stated),4%,-8%,-3%,.,-3%,0%
C/C(=N/OC(=O)C1CC1c1ccccc1)c1ccccc1 (configuration not stated),19µM*,0%,-1%,-35%,?,2%
O=C(COc1ccccc1)OCC(=O)N1CCCc2ccccc21,1%,1%,-2%,.,1%,6%
O=C(Nc1ccc2ccccc2c1)c1ccccc1O,0.3µM*,3.5µM*,4µM*,.,0.23µM*,37%
CCc1ccc(-n2c(=O)c3c4c(sc3n(Cc3ccccc3C#N)c2=O)CCC4)cc1,-2%,.,.,-3%,.,.
COc1ccc(NC(=O)CSc2oc(-c3cccs3)nc2S(=O)(=O)c2ccccc2)c(OC)c1,-5%,.,.,-4%,.,.
C=CC(C)(C)O[C@@H]1O[C@H](CO)[C@@H](O)[C@H](O)[C@H]1O,-1%,-8%,1%,.,-1%,11%
O=C1/C(=C\c2ccncc2)CCc2ccccc21,9.5µM*,-10%,0%,.,-12%,?
COCCNC(=O)c1cc2c(s1)-c1ccc(Cl)cc1SC2,6µM*,2.2µM*,2.5µM*,.,?,?
CCOc1ccc2nc(NS(=O)(=O)Cc3ccccc3)sc2c1,27µM*,12%,-20%,5%,21µM*,?
CCC(=O)N1c2ccccc2CC1C(=O)NCCc1cc(OC)c(OC)c(OC)c1 (configuration not stated),-4%,.,.,.,.,.
Cc1ccc(Cn2c(C)c(CNCCCc3ccccc3)c(C(=O)O)c2C)cc1,-1%,.,.,0%,.,.
CCOc1ccc(CCNC(=O)Cn2nc(-c3ccc(C)cc3)ccc2=O)cc1OCC,-7%,.,.,.,.,.
COC(=O)c1ccc(COc2ccc(/C=N/Nc3cccc(C(=O)O)c3)cc2)cc1,2.7µM*,0.4µM*,0.71µM*,.,?,22%
O=C(Nc1ccc(CN2CCOCC2)cc1)c1cc2ccccn2n1,1.2µM*,0.45µM*,0.32µM*,?,?,4%
CCN(CC)S(=O)(=O)c1ccc2nc(NC(=O)c3cccs3)sc2c1,15µM*,?,23%,?,?,?
C=CCSc1nnc(-c2sc(-c3ccccc3)nc2C)n1C,?,?,19%,?,10%,7%
Cc1ccc(/C=N/N2CCN(c3ccccn3)CC2)cc1,9.5µM*,?,30%,18%,?,1%
O=c1[nH]c(Nc2nc3ccccc3o2)nc2c1CCCC2,1.5µM*,0.32µM*,0.32µM*,3.5µM*,?,?
Nc1ccccc1Nc1cc(-c2cccc(Cl)c2)nn1-c1ccccc1,27µM*,3%,6%,12%,1%,?
COc1cc(C(=O)Nc2ccc3c(c2)C(=O)c2ccccc2C3=O)cc(OC)c1OC,1%,-2%,-4%,5%[1.84 µM],0%,-3%
COc1ccc(NC(=O)c2ccc3c(c2)OCO3)cc1,3.4µM*,0.63µM*,1.1µM*,.,5.2µM*,-22%
COc1cccc(NC(=O)c2ccc(-c3ccccc3[N+](=O)[O-])o2)c1,?,22%,14%,-8%,-4%,3%
SMILES,FLuc modulator,Rab9 prom act,NPC1 promoter act,SMN2 splice enh,ELG1 genotoxic,p53 reactivation
Cn1c(-n2cccc2)c(-c2c(-c3ccccc3)[nH]c3c2c(=O)n(C)c(=O)n3C)c(=O)n(C)c1=O,-4%,.,.,.,.,.
Cc1nc(-c2ccc(Cl)cc2)sc1C1(C)CC(c2cccnc2)=NO1 (configuration not stated),17µM*,?,?,.,?,12%
CCN(Cc1ccccc1)C(=O)c1cc(-c2ccccc2)n[nH]1,15µM*,.,.,.,.,.
COC(=O)c1cccc(NC(=O)c2ccc3c(c2)C(=O)N(Cc2cccnc2)C3=O)c1,?,-6%,-2%,.,4%,-6%
O=C(COC(=O)c1ccco1)Nc1cccc(Br)c1,-10%,4%,-3%,-11%,-1%,-8%
COc1cccc(C(=O)Nc2cccc3ccccc23)c1,-15%,6%,0%,.,4%,.
CCOc1cccc(/C=C2\NC(=S)N(c3ccccc3)C2=O)c1O,5.4µM*,?,1%,.,12%,?
COc1cc(/C=C(/C#N)c2nc(-c3cc4ccccc4oc3=O)cs2)ccc1O,?,.,.,-22%,.,.
Nc1nonc1C(=O)N/N=C/c1cccc([N+](=O)[O-])c1,12µM*,-6%,-2%,7%,1%,?
O=C(Nc1ccc(Cl)c(Cl)c1)Nc1ccccc1C(=O)O,0.54µM*,0.32µM*,0.35µM*,4.5µM*,2.3µM*,16%
O=C(Oc1ccccc1C(=O)Nc1ccccc1)c1ccc(Br)c([N+](=O)[O-])c1,15µM*,15%,1%,-6%,13%,?
CCOc1ncccc1C(=O)OCc1cc(=O)oc2c(C)c(C)ccc12,3µM*,-6%,-2%,-5%,0%,-2%
O=C(Nc1nc2ccccc2[nH]1)Nc1ccccc1F,1.1µM*,?,?,.,1.2µM*,11µM*
CCCCc1ccc(NC(=O)Nc2cnccn2)cc1,?,24%,-8%,.,6%,-3%
Cc1cc(NCCCn2ccnc2)n2nc(-c3ccc(Cl)cc3)cc2n1,?,21%,?,3%,13%,0%
CCOC(=O)/C(C#N)=C/c1ccc(-c2ccc(Br)cc2)o1,6.7µM*,.,.,12%,.,.
CC(N)(COP(=O)(O)O)C(=O)O (configuration not stated),.,.,.,-8%,.,.
CC(=O)OCC(=O)Nc1ccc(SC(F)F)cc1,?,5%,-2%,21%,0%,10%
COc1ccc(N(C(=O)c2ccccc2C)S(=O)(=O)c2ccc3c(c2)n(C)c(=O)n3C)cc1,0%,.,.,-3%,.,.
COc1ccc(-c2cn3cc(C(F)(F)F)cc(Cl)c3n2)cc1,3µM*,2.2µM*,?,2.8µM*,5.8µM*,?
O=C(O)c1cccc(-c2nnn(Cc3ccccc3Cl)n2)c1,3µM*,0.4µM*,0.45µM*,1.6µM*,?,.
c1ccc(OCc2nc3ccccc3[nH]2)cc1,12µM*,4µM*,2.8µM*,13µM*,?,?
